In the first assay the test system is LOC_OS04G35114-cb001. Kind of assay: thermal shift delta Tm vs DMSO control; higher = stronger stabilization (binding). The conditions noted are these: 12.5 µM; protein concentration 2 µM. The gist of the method:
(§1)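 Thermal shift values come from differential scanning fluorimetry on purified rice kinase domains made in E. coli, with melting temperatures obtained from Boltzmann fits. Samples of 19.5 μl held 2 μM kinase, 100 mM potassium phosphate pH 7.5, 150 mM NaCl, 10% glycerol, 5 × SYPRO Orange and compound in DMSO, and were heated from 25°C to 95°C at 0.05°C/s. Each shift is a triplicate mean relative to the DMSO-only protein sample.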
Take `CCCCCCCCCCCCCCCCn1cc[n+](Cc2ccccc2)c1C`: the “thermal shift delta Tm” value was -2.5 °C.

On to `O=C(/C=C/c1ccc(O)c(O)c1)c1ccc(O)cc1O` [Butein], for which the “thermal shift delta Tm” value is 3.66 °C.

For `NC(=O)c1ncn([C@@H]2O[C@H](CO)[C@@H](O)[C@H]2O)c1N` [AICAR (Acadesine)], the “thermal shift delta Tm” value came to 0.59 °C.

Turning to `COCCOc1ccc2c(c1)ncn2-c1ccc2cccc(N3CCC(N)CC3)c2n1`, the “thermal shift delta Tm” value was found to be 10 °C.

Take `CCCCCCCCCCCCCCCCCCOP(=O)([O-])OC1CC[N+](C)(C)CC1` [Perifosine (KRX-0401)]: the “thermal shift delta Tm” value is -3.56 °C.

Regarding `COc1ccc(-c2ccc3c(N4CCOCC4)nc(N4C[C@@H](C)O[C@@H](C)C4)nc3n2)cc1CO`, the “thermal shift delta Tm” value turned out to be 0.21 °C.

As for `Cc1cc(Nc2nc(N[C@@H](C)c3ccc(F)cc3)c(C#N)cc2F)n[nH]1`, the “thermal shift delta Tm” value turned out to be 1.88 °C.

For the compound `O=c1nc(N2CCOCC2)oc2c(-c3cccc4c3sc3ccccc34)cccc12`, the “thermal shift delta Tm” value was -0.68 °C.

On to `Cn1cc(-c2ccc3nnc(C(F)(F)c4ccc5ncccc5c4)n3n2)cn1`, for which the “thermal shift delta Tm” value stood at 0.35 °C.

In the case of `Cc1cc(C(C)Nc2ccccc2)c2nc(N3CCOCC3)cc(=O)n2c1` (configuration not stated), the “thermal shift delta Tm” value amounted to 0.33 °C.

Consider `COc1cc(N2CCC(N(C)C)CC2)ccc1Nc1ncc(Cl)c(Nc2ccccc2P(C)(C)=O)n1`, for which the “thermal shift delta Tm” value is 4.67 °C.

`CC(C)c1cnn2c(NCc3ccccc3)cc(NCCCCCCN)nc12`: the “thermal shift delta Tm” value worked out at 0.56 °C.

`Cc1cc([C@@H](C)Nc2ccccc2C(=O)O)c2nc(N3CCOCC3)cc(=O)n2c1`: the “thermal shift delta Tm” value was found to be 0.73 °C.

Take `CC(C)NC(=O)C1CCC(n2c(NC(=O)c3ccc(F)cc3)nc3ccc(CN4CCC(C(C)(C)O)CC4)cc32)CC1` (configuration not stated) [Belizatinib (TSR-011)]: the “thermal shift delta Tm” value is 6.28 °C.

Consider `COc1ccc(-c2ccc3ncc4c(c3c2)n(-c2ccc(N3CCNCC3)c(C(F)(F)F)c2)c(=O)n4C)cn1`, for which the “thermal shift delta Tm” value worked out at 7.13 °C.

Regarding `CN1CCN(c2ccc3nc(-c4c(N)c5c(F)cccc5[nH]c4=O)[nH]c3c2)CC1` [Dovitinib (TKI-258, CHIR-258)], the “thermal shift delta Tm” value came out at 7.2 °C.

Take `NC(=O)c1ccc2nc(-c3ccc(Oc4ccc(Cl)cc4)cc3)[nH]c2c1` [Chk2 Inhibitor II (BML-277)]: the “thermal shift delta Tm” value was found to be 0.43 °C.

For the compound `CC1(C)OCCn2c1nc1c(N3CCOCC3)nc(-c3cnc(N)nc3)nc12`, the “thermal shift delta Tm” value came out at 0.39 °C.

`C=CC(=O)Nc1cccc(Nc2nc(Nc3ccc(OCCOC)cc3)ncc2F)c1`: the “thermal shift delta Tm” value amounted to 3.89 °C.

As to `NC(=O)c1cnc(N[C@@H]2CCCC[C@@H]2N)nc1Nc1cccc(-n2nccn2)c1`, the “thermal shift delta Tm” value was 1.31 °C.

Consider `CNC(=O)c1cc(Oc2ccc3nc(N[C@@H]4CCCC[C@H]4O)sc3c2)ccn1`, for which the “thermal shift delta Tm” value came out at 0.24 °C.

Take `CCn1c2ccccc2c2cc(Nc3ccnc(NCCCN4CCOCC4)n3)ccc21`: the “thermal shift delta Tm” value was determined as 1.09 °C.

`CCC(=O)Nc1cccc(Oc2nc(Nc3ccc(N4CCN(C)CC4)cc3OC)ncc2Cl)c1`: the “thermal shift delta Tm” value is 0.8 °C.

In the case of `CN1CCN(c2nc(C3=C(c4c[nH]c5ccccc45)C(=O)NC3=O)c3ccccc3n2)CC1` [Sotrastaurin], the “thermal shift delta Tm” value was found to be 1.49 °C.

In the case of `C=CCc1ccc(O)c(-c2ccc(O)c(CC=C)c2)c1` [Honokiol], the “thermal shift delta Tm” value is 0.36 °C.

Another assay has as its system T1, LOC_OS04G38480-cb003.
T1 sequence (whole entry): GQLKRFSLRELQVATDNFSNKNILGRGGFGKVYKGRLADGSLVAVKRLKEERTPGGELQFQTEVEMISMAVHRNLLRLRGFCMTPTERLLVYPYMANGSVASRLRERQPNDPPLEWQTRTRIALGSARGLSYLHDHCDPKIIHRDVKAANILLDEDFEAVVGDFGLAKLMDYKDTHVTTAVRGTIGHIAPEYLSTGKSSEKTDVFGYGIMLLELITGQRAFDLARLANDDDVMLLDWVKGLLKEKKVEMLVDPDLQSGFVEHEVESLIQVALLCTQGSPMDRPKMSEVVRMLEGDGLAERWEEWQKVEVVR
The assay is described as above. The following applies: 12.5 µM; protein concentration 2 µM. The gist of the method: as §1
Consider `COc1ccc(CC(=O)Nc2nc3c(s2)CCc2ccccc2-3)cc1OC`, for which the “thermal shift delta Tm” value turned out to be 1.33 °C.

Regarding `CNS(=O)(=O)Nc1nccc(Cc2c(C)c3ccc(Oc4ncccn4)cc3oc2=O)c1F`, the “thermal shift delta Tm” value was found to be 0.35 °C.

On to `C[C@H](NC(=O)/C(C#N)=C/c1cccc(Br)n1)c1ccccc1`, for which the “thermal shift delta Tm” value came out at 0.59 °C.

As for `COc1ccc(COc2cc3oc(=O)c4cc(C(C)O)ccc4c3cc2OC)cc1` (configuration not stated) [Palomid 529 (P529)], the “thermal shift delta Tm” value is 1.4 °C.

Consider `CC(C)(C)Cn1c(N)nc2ccc(-c3[nH]c(C(C)(C)C)nc3-c3ccc(F)cc3)nc21`, for which the “thermal shift delta Tm” value was found to be 0.12 °C.

Turning to `COc1ccccc1-c1cc(Nc2cccc(CS(N)(=O)=O)c2)ncn1`, the “thermal shift delta Tm” value worked out at 2.33 °C.

`Cn1cnc(N)c2ncnc1-2` [3-Methyladenine (3-MA)]: the “thermal shift delta Tm” value turned out to be 1.15 °C.

Take `C=CC(=O)N[C@H]1CCOC[C@H]1Nc1ncc2cc(-c3c(Cl)c(OC)cc(OC)c3Cl)ccc2n1`: the “thermal shift delta Tm” value was 0.04 °C.

Take `CCS(=O)(=O)Nc1ccc2c(c1)/C(=C(/Nc1ccc(CN3CCCCC3)cc1)c1ccccc1)C(=O)N2` [Hesperadin]: the “thermal shift delta Tm” value turned out to be 4.11 °C.

Regarding `Cc1cc(Nc2cc(N3CCN(C)CC3)nc(/C=C/c3ccccc3)n2)n[nH]1` [ENMD-2076 L-(+)-Tartaric acid], the “thermal shift delta Tm” value came to 2.07 °C.

With `Cc1ccc(F)c(NC(=O)Nc2ccc(-c3cccc4[nH]nc(N)c34)cc2)c1` [Linifanib (ABT-869)], the “thermal shift delta Tm” value turned out to be 0.22 °C.

For the compound `CO[C@H]1C[C@@H]2CC[C@@H](C)[C@@](O)(O2)C(=O)C(=O)N2CCCC[C@H]2C(=O)O[C@H]([C@H](C)C[C@@H]2CC[C@@H](OCCO)[C@H](OC)C2)CC(=O)[C@H](C)/C=C(\C)[C@@H](O)[C@@H](OC)C(=O)[C@H](C)C[C@H](C)/C=C/C=C/C=C/1C` [Everolimus (RAD001)], the “thermal shift delta Tm” value worked out at 0.94 °C.

Turning to `CCCCCCCCCCCCCCCCn1cc[n+](Cc2ccccc2)c1C`, the “thermal shift delta Tm” value was -5.2 °C.

For `O=C(/C=C/c1ccc(O)c(O)c1)c1ccc(O)cc1O` [Butein], the “thermal shift delta Tm” value turned out to be 3.43 °C.

For `NC(=O)c1ncn([C@@H]2O[C@H](CO)[C@@H](O)[C@H]2O)c1N` [AICAR (Acadesine)], the “thermal shift delta Tm” value stood at 0.31 °C.

Take `COCCOc1ccc2c(c1)ncn2-c1ccc2cccc(N3CCC(N)CC3)c2n1`: the “thermal shift delta Tm” value stood at 2.9 °C.

Take `CCCCCCCCCCCCCCCCCCOP(=O)([O-])OC1CC[N+](C)(C)CC1` [Perifosine (KRX-0401)]: the “thermal shift delta Tm” value is -0.3 °C.

For `COc1ccc(-c2ccc3c(N4CCOCC4)nc(N4C[C@@H](C)O[C@@H](C)C4)nc3n2)cc1CO`, the “thermal shift delta Tm” value was determined as 0.34 °C.

Regarding `Cc1cc(Nc2nc(N[C@@H](C)c3ccc(F)cc3)c(C#N)cc2F)n[nH]1`, the “thermal shift delta Tm” value stood at 2.31 °C.

Consider `O=c1nc(N2CCOCC2)oc2c(-c3cccc4c3sc3ccccc34)cccc12`, for which the “thermal shift delta Tm” value came out at 0.64 °C.

Take `Cn1cc(-c2ccc3nnc(C(F)(F)c4ccc5ncccc5c4)n3n2)cn1`: the “thermal shift delta Tm” value was 0.98 °C.

Take `Cc1cc(C(C)Nc2ccccc2)c2nc(N3CCOCC3)cc(=O)n2c1` (configuration not stated): the “thermal shift delta Tm” value is 0.36 °C.

Regarding `COc1cc(N2CCC(N(C)C)CC2)ccc1Nc1ncc(Cl)c(Nc2ccccc2P(C)(C)=O)n1`, the “thermal shift delta Tm” value amounted to 3.65 °C.

In the case of `CC(C)c1cnn2c(NCc3ccccc3)cc(NCCCCCCN)nc12`, the “thermal shift delta Tm” value is -0.44 °C.

Take `Cc1cc([C@@H](C)Nc2ccccc2C(=O)O)c2nc(N3CCOCC3)cc(=O)n2c1`: the “thermal shift delta Tm” value was 0.55 °C.

For `CC(C)NC(=O)C1CCC(n2c(NC(=O)c3ccc(F)cc3)nc3ccc(CN4CCC(C(C)(C)O)CC4)cc32)CC1` (configuration not stated) [Belizatinib (TSR-011)], the “thermal shift delta Tm” value turned out to be 1.98 °C.

Consider `COc1ccc(-c2ccc3ncc4c(c3c2)n(-c2ccc(N3CCNCC3)c(C(F)(F)F)c2)c(=O)n4C)cn1`, for which the “thermal shift delta Tm” value is 1.98 °C.

For `CN1CCN(c2ccc3nc(-c4c(N)c5c(F)cccc5[nH]c4=O)[nH]c3c2)CC1` [Dovitinib (TKI-258, CHIR-258)], the “thermal shift delta Tm” value was 1.57 °C.

On to `NC(=O)c1ccc2nc(-c3ccc(Oc4ccc(Cl)cc4)cc3)[nH]c2c1` [Chk2 Inhibitor II (BML-277)], for which the “thermal shift delta Tm” value came to 0.19 °C.

For the compound `CC1(C)OCCn2c1nc1c(N3CCOCC3)nc(-c3cnc(N)nc3)nc12`, the “thermal shift delta Tm” value was found to be 0.75 °C.

With `C=CC(=O)Nc1cccc(Nc2nc(Nc3ccc(OCCOC)cc3)ncc2F)c1`, the “thermal shift delta Tm” value was found to be 3.75 °C.

Turning to `NC(=O)c1cnc(N[C@@H]2CCCC[C@@H]2N)nc1Nc1cccc(-n2nccn2)c1`, the “thermal shift delta Tm” value stood at 0.85 °C.

For `CNC(=O)c1cc(Oc2ccc3nc(N[C@@H]4CCCC[C@H]4O)sc3c2)ccn1`, the “thermal shift delta Tm” value was found to be 1.59 °C.

For `CCn1c2ccccc2c2cc(Nc3ccnc(NCCCN4CCOCC4)n3)ccc21`, the “thermal shift delta Tm” value came out at 1.71 °C.

Turning to `CCC(=O)Nc1cccc(Oc2nc(Nc3ccc(N4CCN(C)CC4)cc3OC)ncc2Cl)c1`, the “thermal shift delta Tm” value was determined as 1.83 °C.

In the case of `CN1CCN(c2nc(C3=C(c4c[nH]c5ccccc45)C(=O)NC3=O)c3ccccc3n2)CC1` [Sotrastaurin], the “thermal shift delta Tm” value came to 0.76 °C.

With `C=CCc1ccc(O)c(-c2ccc(O)c(CC=C)c2)c1` [Honokiol], the “thermal shift delta Tm” value amounted to 1.32 °C.

Values taken from the supplement of paper PMC9694430.
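Also: purified Escherichia coli-expressed rice kinase domain construct.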
